Data on 18 compounds can be found in PubChem BioAssay (NCATS).

The structures appear in SMILES notation. Values without a mark were called inactive. Results filed as inconclusive are left out. Active and inactive are the calls of the source. Unless noted, calls come from the whole dose curve; as a rule, active = well fitted curve in the direction sought with a large enough effect; inconclusive = small, poorly fitted or top-dose-only effect, or another doubt; inactive = no such curve, though single readings can be large; an effect the other way counts as inactive or inconclusive.

The subject of one assay is PA-1. The experiment in a line: Primary qHTS to identify gynecologic anti-cancer compounds using libraries of approved drugs and bioactive compounds (AID 1345084). Note: % is set by controls: 0 for no effect and ±100 for the full control effect; nearly all actives have a fitted effect of over 55% in size. Conditions: Gynecologic cancer cell panel viability, ATPlite luminescence, 48 h; series mostly up to 57.5 µM. An outline of the steps:
(§1)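 In this quantitative HTS, cell killing is estimated from loss of ATP-dependent luciferase light. Cells see five compound concentrations over a 48 h exposure.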

For the next assay, the system named is SKOV3. The description is as above. Conditions: Gynecologic cancer cell panel viability, ATPlite luminescence, 48 h; series mostly up to 57.5 µM. The method, boiled down:
as §1
In general terms: ATP-based viability assays read luminescence as a measure of living cells.

In another assay the test system is Tov-21-G. The assay is described as above. Conditions: Gynecologic cancer cell panel viability, ATPlite luminescence, 48 h; series mostly up to 57.5 µM. An outline of the steps: as §1
Another assay deals with Tov112D. The assay is described as above. Conditions: Gynecologic cancer cell panel viability, ATPlite luminescence, 48 h; series mostly up to 57.5 µM. An outline of the steps:
as §1

Assay [1] is described as follows: Drug repurposing screens with cells derived from glioblastoma tumor samples (AID 1345199). For activity, negative = cell killing: % is set by controls: 0 for no effect and ±100 for the full control effect. Note: nearly all actives have a fitted effect of over 40% in size. Note: potency is the fitted concentration of half-maximal effect. To be noted: GBM patient neurospheres viability, ATP luminescence, 48 h. An outline of the steps:
(§2)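 Four patient lines of CD133+ GBM neurospheres were screened at several concentrations; hits were retested in those lines plus three slower-growing GBM lines, using 48-hour treatment and ATP-based viability.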

The subject of a further assay is astro. The description is as above. To be noted: viability, ATP luminescence, 48 h; series mostly up to 45.9 µM. The method, boiled down: as §2
In assay [2] the target is Nuclear receptor subfamily 1 group I member 2 (Rattus norvegicus) (UniProt Q9R1A7). The experiment in a line: qHTS assay for small molecule activators of the rat pregnane X receptor (rPXR) signaling pathway (AID 651751; call rule not given here; note: 0% is about no effect). Conditions: rPXR reporter cells, luciferase (One-Glo), 24 h. For orientation: Quantitative high-throughput screening tests each substance at several concentrations.

Assay [3] can be described thus: qHTS assay to identify inhibitors of the type 1 interferon - major histocompatibility complex class I in skeletal muscle: Counter screen cell viability and HiBit confirmation (AID 1347412). Note: % is set by controls: 0 for no effect and ±100 for the full control effect; nearly all actives have a fitted effect of over 60% in size. Conditions: iHSKM muscle cells + IFN-b, HiBiT or CellTiter-Glo, 24 h; Viability; at 45.9 µM (top of the series). An outline of the steps: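 Myoblasts (C25cl48, HLA-B HiBiT) seeded in medium without dexamethasone, IFN-b 4 ng/ml added except unstimulated columns; 1 hr later compounds pinned (12-pt 1:3, top 46 uM final). Incubated 24 hrs, lysed 10 min, luminescence measured.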

Where [4] appears, read: at 45.9 µM (top of the series), tumour line B.
Setting [5] is: at 45.9 µM (top of the series), tumour line D.
The mark [6] stands for this setting: at 46 µM (top of the series), tumour line A.
Where [7] appears, read: at 46.1 µM (top of the series), tumour line C.
Setting [8] is: at 20 µM (top of the series), tumour line C.
Setting [9] is: at 21.2 µM (top of the series), tumour line B.
The mark [10] stands for this setting: at 21.2 µM (top of the series), tumour line D.

Sequence of Nuclear receptor subfamily 1 group I member 2 (Rattus norvegicus) (Q9R1A7 whole entry, looked up): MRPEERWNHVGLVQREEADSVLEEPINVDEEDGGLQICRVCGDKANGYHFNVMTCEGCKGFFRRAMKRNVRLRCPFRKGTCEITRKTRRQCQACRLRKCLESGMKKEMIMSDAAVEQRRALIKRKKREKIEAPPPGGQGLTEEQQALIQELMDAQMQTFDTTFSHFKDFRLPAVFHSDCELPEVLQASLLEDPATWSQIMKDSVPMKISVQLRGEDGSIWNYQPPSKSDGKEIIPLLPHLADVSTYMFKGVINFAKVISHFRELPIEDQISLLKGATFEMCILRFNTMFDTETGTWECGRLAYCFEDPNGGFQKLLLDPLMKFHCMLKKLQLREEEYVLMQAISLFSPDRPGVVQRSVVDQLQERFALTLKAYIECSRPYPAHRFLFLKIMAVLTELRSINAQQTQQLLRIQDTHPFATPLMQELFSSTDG

With `Cc1ccc(S(=O)(=O)NC(=O)NN2CCCCCC2)cc1`, the Potency entry with PA-1, in the assay on SKOV3, in the assay with Tov-21-G, with Tov112D and in the assay with astro was “inactive” in each case. Further, the activity, negative = cell killing in assay [1] (setting [4]) was 5.62%; in assay [1] (setting [5]) it was 15.6%; in assay [1] (setting [6]) it was -3.14%; in assay [1] (setting [7]) it was -5.87%. Further, the max response in assay [2] is 0.57%.
In the case of `C[N+](C)(C)CCOC(N)=O`, the Potency entry with PA-1, with SKOV3, in the assay on Tov-21-G, in the assay with Tov112D and in the assay with astro was “inactive” each time. Further, the activity, negative = cell killing in assay [1] (setting [4]) is -5.35%; in assay [1] (setting [5]), -11.4%; in assay [1] (setting [7]) it was -0.881%.
For the compound `C[C@]12CC[C@@H]3c4ccc(O)cc4C[C@@H](CCCCCCCCCS(=O)CCCC(F)(F)C(F)(F)F)[C@H]3[C@@H]1CC[C@@H]2O` (stereo partly specified), the Potency result with PA-1, in the assay with SKOV3, in the assay with Tov-21-G, in the assay with Tov112D and with astro was “inactive” in each case. Further, the activity, negative = cell killing in assay [1] (setting [4]) is 11.9%; in assay [1] (setting [5]), -8.98%; in assay [1] (setting [7]) it was 16.6%. Moreover, the Potency in assay [1] (tumour line A) was 4.47 µM (active).
Turning to `Cc1nnc(SCC2=C(C(=O)O)N3C(=O)[C@@H](NC(=O)Cn4cnnn4)[C@H]3SC2)s1`, the Potency entry in the assay with PA-1, with SKOV3, in the assay on Tov-21-G, in the assay on Tov112D and with astro was “inactive” throughout. Besides, the figures for the activity, negative = cell killing in assay [1] (setting [4]), in assay [1] (setting [5]) and in assay [1] (setting [7]) were -10.7%, -8.75% and -9.01%, respectively.
Turning to `C[C@]12C=CC(=O)C=C1CC[C@H]1[C@@H]3C[C@@H](O)[C@](O)(C(=O)CO)[C@@]3(C)C[C@H](O)[C@@]12F`, the Potency result in the assay with PA-1, in the assay on SKOV3, with Tov-21-G, with Tov112D and in the assay with astro was “inactive” in each case. For the same compound, the activity, negative = cell killing was -11.4% in assay [1] (setting [4]), -6.95% in assay [1] (setting [5]), -27.1% in assay [1] (setting [6]) and 7.27% in assay [1] (setting [7]). For the same compound, the activity change, negative = inhibition in assay [3] was 8.47%. Further, in assay [2], the max response was 3.64%.
Turning to `CN1CCN(C2=Nc3ccccc3Oc3ccc(Cl)cc32)CC1`, the Potency result in the assay on PA-1, with SKOV3, in the assay on Tov-21-G, with Tov112D and in the assay with astro was “inactive” throughout. Further, the figures for the activity, negative = cell killing in assay [1] (setting [8]), in assay [1] (setting [9]) and in assay [1] (setting [10]) were -15.4%, -17.3% and -18.3%, respectively. Also, the Potency in assay [1] (tumour line A) was 12.6 µM (active).
Regarding `CCCCCN(CCCCC)C(=O)C(CCC(=O)O)NC(=O)c1ccc(Cl)c(Cl)c1` (stereo unspecified), the Potency entry in the assay with PA-1, in the assay on SKOV3, with Tov-21-G, with Tov112D and in the assay on astro was “inactive” each time. In addition, the results for the activity, negative = cell killing in assay [1] (setting [4]), in assay [1] (setting [5]) and in assay [1] (setting [7]) were -4.86%, -12.8% and -26.2%, respectively.
Turning to `O=C(O)CN(CCN(CC(=O)O)CC(=O)O)CCN(CC(=O)O)CC(=O)O`, the Potency result in the assay on PA-1, with SKOV3, in the assay on Tov-21-G, with Tov112D and in the assay with astro was “inactive” each time. Besides, the activity, negative = cell killing in assay [1] (setting [4]) is -4.92%; in assay [1] (setting [5]), -0.113%; in assay [1] (setting [7]), -9.95%.
In the case of `CC(=O)[C@@]1(O)CC[C@H]2[C@@H]3CCC4=CC(=O)CC[C@]4(C)[C@H]3CC[C@@]21C`, the Potency result in the assay with PA-1, in the assay with SKOV3, in the assay with Tov-21-G, in the assay with Tov112D and in the assay with astro was “inactive” throughout. The figures for the activity, negative = cell killing in assay [1] (setting [4]), in assay [1] (setting [5]) and in assay [1] (setting [7]) were -19.9%, -29.7% and -20.5%, respectively.
Turning to `CSc1ccc(C(=O)c2[nH]c(=O)[nH]c2C)cc1`, the Potency result in the assay with PA-1, in the assay with SKOV3, in the assay on Tov-21-G, in the assay on Tov112D and in the assay on astro was “inactive” throughout. Moreover, the activity, negative = cell killing in assay [1] (setting [4]) is -10.8%; in assay [1] (setting [5]), -20.6%; in assay [1] (setting [7]) it was -21.1%.
In the case of `CCOC(=O)C1=C(C)NC(C)=C(C(=O)OC)C1c1cccc([N+](=O)[O-])c1` (stereo unspecified), the Potency entry in the assay on PA-1, in the assay with SKOV3, in the assay with Tov-21-G, in the assay on Tov112D and in the assay with astro was “inactive” in each case. Further, the activity, negative = cell killing in assay [1] (setting [4]) is 3.31%; in assay [1] (setting [5]), -28.4%; in assay [1] (setting [7]), -23.9%. The Potency in assay [1] (tumour line A) was 11.2 µM (active).
Turning to `CCN(CC)CCNC(=O)c1cc(S(C)(=O)=O)ccc1OC`, the Potency entry in the assay with PA-1, with SKOV3, in the assay on Tov-21-G, in the assay on Tov112D and in the assay on astro was “inactive” in each case. The values for the activity, negative = cell killing in assay [1] (setting [8]), in assay [1] (setting [9]) and in assay [1] (setting [10]) were -10.9%, -7.73% and -4.2%, respectively.
On to `CCN(CC)CC(=O)Nc1c(C)cccc1C`, for which the Potency entry with PA-1, in the assay with SKOV3, in the assay with Tov-21-G, in the assay with Tov112D and in the assay with astro was “inactive” each time. Besides, the activity, negative = cell killing in assay [1] (setting [4]) is -12.8%; in assay [1] (setting [6]) it was 16.4%; in assay [1] (setting [7]) it was -29.2%.
For the compound `CN1C(=O)CC[C@H]1c1cccnc1`, the Potency result with PA-1, in the assay on SKOV3, in the assay on Tov-21-G, in the assay with Tov112D and in the assay with astro was “inactive” throughout. Further, the activity, negative = cell killing in assay [1] (setting [4]) is -1.32%; in assay [1] (setting [5]), -18.5%; in assay [1] (setting [6]) it was -11.4%; in assay [1] (setting [7]), -34.2%.
Turning to `CC(C)(Oc1ccc(CCNC(=O)c2ccc(Cl)cc2)cc1)C(=O)O`, the Potency result with PA-1, in the assay with SKOV3, with Tov-21-G, in the assay on Tov112D and with astro was “inactive” in each case. Besides, the activity, negative = cell killing is 15.6% in assay [1] (setting [8]); -6.51% in assay [1] (setting [9]); 0.604% in assay [1] (setting [10]); -25.9% in assay [1] (at 21.3 µM (top of the series), tumour line A). Moreover, the max response in assay [2] is -5.47%.
With `Cc1cccc(C)c1NC(=O)C(C)N` (stereo unspecified), the Potency result with PA-1, in the assay on SKOV3, with Tov-21-G, in the assay on Tov112D and in the assay on astro was “inactive” throughout. In addition, the results for the activity, negative = cell killing in assay [1] (setting [8]), in assay [1] (setting [9]) and in assay [1] (setting [10]) were 6.4%, -16.9% and 1.82%, respectively.
Consider `Cc1ccc(/C(=C\CN2CCCC2)c2ccccn2)cc1`, for which the Potency entry in the assay with PA-1, in the assay with SKOV3, in the assay on Tov-21-G, with Tov112D and in the assay with astro was “inactive” throughout. Also, the activity, negative = cell killing was -22.4% in assay [1] (setting [4]), -28.9% in assay [1] (setting [5]) and 0.541% in assay [1] (setting [7]). Further, the Potency in assay [1] (tumour line A) is 17.8 µM (active).
Turning to `O=C1CC2(CCCC2)CC(=O)N1CCCCN1CCN(c2ncccn2)CC1`, the Potency result in the assay on PA-1, in the assay with SKOV3, in the assay with Tov-21-G, in the assay with Tov112D and with astro was “inactive” throughout. Besides, the activity, negative = cell killing in assay [1] (setting [4]) is -25.4%; in assay [1] (setting [7]), -16.7%. Also, the Potency in assay [1] (tumour line A) was 5.01 µM (active).
